Hsp70 act – Hsp70 transcriptional activation, primary screen | 200,000 compounds, 0.04% hits | HeLa Hsp70 promoter luciferase reporter, luminescence; scaled: vehicle 0, proteasome-inhibitor control 100% | activation, % at 10 µM | AID 1203;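 active = activation above the mean across all tested compounds plus 3 SD, cutoff set per campaign, cut at about 5.5% in these data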
S1P4 ag – activates the human S1P4 receptor. O95977. activation, % at 4.98 µM. AID 1509. 220,000 compounds, 0.35% hits. S1P4-expressing cell line, agonist reporter assay; in the data active = activation above about 11%
Target sequence (O95977 whole entry, looked up): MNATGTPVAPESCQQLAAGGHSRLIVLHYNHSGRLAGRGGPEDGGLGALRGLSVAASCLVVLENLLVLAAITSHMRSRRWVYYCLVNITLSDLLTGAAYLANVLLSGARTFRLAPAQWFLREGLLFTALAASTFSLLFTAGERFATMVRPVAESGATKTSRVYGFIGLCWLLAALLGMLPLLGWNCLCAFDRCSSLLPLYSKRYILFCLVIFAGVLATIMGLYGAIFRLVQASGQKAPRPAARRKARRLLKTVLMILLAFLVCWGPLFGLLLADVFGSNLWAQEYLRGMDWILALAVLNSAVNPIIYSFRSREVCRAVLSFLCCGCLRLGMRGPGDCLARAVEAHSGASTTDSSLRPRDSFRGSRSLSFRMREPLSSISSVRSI
S1P4 antagonist – antagonists of human S1P4 receptor; O95977; 220,000 compounds, 0.26% hits; S1P4-expressing cells, antagonist mode, reporter read-out; inhibition, % at 4.98 µM; in the data active = inhibition above about 29%
HSF1 inhib – HSF1 inhibition; activity change, negative = inhibition, % at 7.5 µM (by protocol); AID 2098; 300,000 compounds, 0.77% hits; NIH3T3-HGL HSE-luciferase, MG132-induced, luminescence 8 h; stronger effect = lower value;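 active = more than half of replicate wells show activity change below -50%, luminescence cut by over half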;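 note: luciferase reports HSF-1 transcriptional activity via heat shock element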
HSF1 activator – increases HSF-1 driven luciferase reporter signal; 300,000 compounds, 1.7% hits; NIH3T3-HGL HSF-1 luciferase reporter, MG132, 8 h; 100% = twice DMSO control signal; activation, % at 9 µM;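 active = mean replicate activation of at least 50% with a set share of replicates each reaching 50%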
S1P3 antagonist – S1P3 (human) receptor antagonism | Q99500 | CHO S1P3 NFAT-BLA reporter, FRET fluorescence, antagonist mode | inhibition, % at 4.98 µM | 170,000 compounds, 0.27% hits;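 active = inhibition above the plate cutoff, the mean inhibition of test wells on that plate plus 3 SD, cut at about 28% in these data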;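 note: cells challenged with S1P at its EC80 of 0.8 µM; blue over green emission ratio from cleaved BLA substrate after 4 h stimulation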
A number is an active result; - = inactive; ? = inconclusive; . = no result given. Hits are enriched below; roughly 2.9% of the tested compounds scored in any of these assays.

SMILES	Hsp70 act	S1P4 ag	S1P4 antagonist	HSF1 inhib	HSF1 activator	S1P3 antagonist
O=C(NCCC(=O)N1CCC2(CC1)NCCc1[nH]cnc12)c1ccc(Br)cc1	.	.	.	-	-	.
COc1cccc(N=CC2=C(O)CC(C)(C)CC2=O)c1	-	-	-	-	86.6	-
Cc1nc(-c2ccc(NC(=O)C3CCCCC3)cc2)cs1	-	-	-	-	57	.
CCOC(=O)C1(CCOc2ccccc2)CCN(Cc2cc(OC)c3c(c2)OCO3)CC1	-	-	-	-	57	-
COc1cccc(CC(=O)Nc2cccc3ccccc23)c1	.	.	.	-	-	.
CCOC(=O)COc1ccc(Br)cc1/C=C\c1[nH]c(=O)[nH]c(=O)c1[N+](=O)[O-]	-	-	-	-	-	-
COc1ccccc1NC(=O)C(C)OC(=O)/C=C/c1ccc2ccccc2n1 (stereo not given)	.	.	.	-	62.5	.
CN(CC(=O)N1CCCCCC1)S(=O)(=O)c1ccc(F)cc1	-	-	-	-	-	-
CCC(C)n1cnc2c(c1=O)c1nc3ccccc3nc1n2Cc1ccc(OC)cc1 (stereo not given)	-	-	-	-	104	.
Cc1[nH]c2c(C)cccc2c1CCNC(=O)c1ccc2c(c1[N+](=O)[O-])C(=O)c1ccccc1C2=O	-	-	-	-	53	.
NC(=O)C(c1ccccc1)C1CCCC1 (stereo not given)	-	-	-	-	-	.
CN(C)c1oc(-c2ccc(Cl)cc2)nc1S(=O)(=O)c1ccccc1	-	-	-	-	-	-
O=C(N/N=C/c1ccco1)c1cccc(S(=O)(=O)Nc2ccccc2Cl)c1	-	-	-	-	-	-
Cc1ccc(C(=O)Nc2ncc(Cc3ccccc3)s2)o1	-	-	-	-	53.6	-
Cc1ccc(NC(=O)c2ccc3c(SCC(=O)O)c4c(nc3c2)CCCC4)c(Br)c1	.	.	.	-	-	.
O=c1oc(-c2cccs2)nc2sc3c(c12)CCCC3	-	-	-	-	63.2	.
CN1CCN(c2ccc(-c3ccc4ccccc4n3)cc2)CC1	-	-	-	-90	-	-
CC1(C)CC(=O)c2sc(NC(=O)c3ccccc3)nc2C1	-	-	-	-	54	-
Cc1[nH]c2ccccc2c1/C=C/c1nc2ccccc2c(=O)[nH]1	.	-	-	-	80	-
Cc1cccn2cc(COc3ccc(-c4ccccc4)cc3)nc12	-	-	-	-	69	-
CCOC(=O)CC1C(=O)NCCN1S(=O)(=O)c1ccc(C)cc1 (stereo not given)	-	-	-	-	-	-
CCN(CC)CCNC(=O)CSc1c2c(nc3cc(Cl)ccc13)CCCC2	-	-	-	-	?	-
O=C(N/N=C/c1ccc(Cl)cc1)c1ccc2c(c1)OCO2	.	.	.	-	55	.
Nc1ccc(-c2cnc(-c3ccc(N)cc3)nc2)cc1	-	-	-	-	-	-
CCOC(=O)C1(CCOc2ccccc2)CCN(Cc2cccc(F)c2)CC1	.	.	.	-	-	.
SMILES	Hsp70 act	S1P4 ag	S1P4 antagonist	HSF1 inhib	HSF1 activator	S1P3 antagonist
COc1ccc(CC(C)Nc2cccc(SC)c2)cc1 (stereo not given)	.	.	.	-58.9	-	.
Cc1ccc(-c2nc(NC(=O)c3cc(C(C)(C)C)nn3C)sc2C)cc1Cl	.	-	-	.	.	-
CCOC(=O)CSc1ccc(C(=O)NCCCN2CCOCC2)cc1[N+](=O)[O-]	.	.	.	-68.7	-	.
COc1ccc(-c2csc(/C(C#N)=C(\O)CSc3nccn3C)n2)cc1OC	-	-	-	-88	-	-
O=C(/C=C/c1ccccc1)c1c[nH]c2ccccc12	.	-	-	-	111	-
Cc1ccc(C(=O)Cn2nc(C(=O)O)c3ccccc3c2=O)cc1C	.	-	-	-	64	-
CC(C)(C)OC(=O)N[C@H](Cc1ccccc1)C(=O)N1CCC[C@@H]1C(=O)O	.	.	.	-	-	.
CCOC(=O)c1ccc(N2CSC3=C(C#N)C(c4cccs4)CC(=O)N3C2)cc1 (stereo not given)	-	-	-	-	-	96
Cc1ccc(C)c(NC2CCCCC2NS(=O)(=O)c2ccccc2)c1 (stereo not given)	.	.	.	-	83	.
Cc1ccccc1NC(=O)C(c1ccccc1)C1CCCC1 (stereo not given)	-	-	-	-	-	-
Cc1c(NC(=O)COC(=O)CCC(=O)c2ccc(Cl)cc2)c(=O)n(-c2ccccc2)n1C	-	-	-	-	-	-
CC(C)(C)OC(=O)N[C@@H](Cc1ccccc1)c1nnc(SCC(=O)c2ccc(Cl)cc2)o1	-	-	-	-	55	.
CC(=O)NCCc1csc(-c2ccccc2)n1	-	-	-	-	-	-
CN(C)S(=O)(=O)c1cccc(C(=O)N=C2N=C3C=CC(Cl)=CN3Cc3ccccc32)c1	.	-	-	-	60	-
COCn1c(-c2ccc(OC)c(OC)c2)nc2ccccc21	-	-	-	-	-	-

Compound activity as filed in PubChem.
